# Source: PubChem BioAssay AID720690 (Broad Institute, 2013)
# Measured potencies and affinities stand elsewhere. Calls of active or inactive are those of the source.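 The calls were made as follows: active = every repeat run showing a signal drop whose fitted half-maximal concentration is at most twice the top tested concentration; inconclusive = repeat runs disagree, or flat partial drop, or poor fit; inactive = the rest.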
# Experiment: HEK293T cytotoxicity, dose response, cytotoxicity control for miR-122 modulator project, cell-based, activator set, cherry-pick (AID 720690);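 also: 0% = neutral control wells and -100% = MG132 cytotoxic control wells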
# Conditions: HEK293T viability, CellTiter-Glo luminescence, 48 h; series mostly up to 26 µM; activity change, negative = cytotoxicity: at the top concentration
row,SMILES,"activity change, negative = cytotoxicity"
1,CNC(=O)C[C@@H]1CC[C@@H]2[C@@H](COc3ccc(NC(=O)c4ccccc4OC)cc3C(=O)N2C)O1,-6.77% [at 23.5 µM] (inactive)
2,CCNC(=O)C[C@H]1CC[C@@H]2[C@H](COc3ccc(NC(=O)c4cccs4)cc3C(=O)N2C)O1,3.03% (inactive)
3,COc1cccc(NC(=O)N(C)C[C@@H]2Oc3ncc(C#Cc4ccncc4)cc3C(=O)N([C@@H](C)CO)C[C@H]2C)c1,-11.6% (inactive)
4,COC(=O)C[C@@H]1CC[C@@H]2[C@H](COc3ccc(NC(=O)Nc4cccc(F)c4)cc3C(=O)N2C)O1,-1.64% (inactive)
5,CC(C)NC(=O)Nc1ccc2c(c1)C(=O)N(C)[C@@H]1CC[C@@H](CC(=O)NCC(F)(F)F)O[C@@H]1CO2,-13.4% (inactive)
6,C[C@H](CO)N1C[C@H](C)[C@@H](CN(C)CC2CCCCC2)OCCCC[C@H](C)Oc2ccc(NC(=O)Nc3cccc4ccccc34)cc2C1=O,-16.2% (inactive)
7,Cc1nnsc1Sc1cccc(C(F)(F)F)c1,2.48% (inactive)
8,C/C=C/c1ccc([C@@H]2[C@@H](CO)N(C(=O)Cc3cccnc3)[C@H]2CNC(C)=O)cc1,-15% (inactive)
9,CNC(=O)C[C@@H]1CC[C@H]2[C@H](COc3ccc(NC(=O)c4cccc(OC)c4)cc3C(=O)N2C)O1,-12.6% (inactive)
10,COc1ccc(S(=O)(=O)Nc2cccc3c2O[C@H](CN(C)CC2CCCCC2)[C@@H](C)CN([C@H](C)CO)C3=O)cc1,3.99% (inactive)
11,CCN(C[C@@H]1[C@@H](c2ccccc2)[C@H](CO)N1C(C)=O)C(=O)NC(C)C,-5.38% (inactive)
12,CC(=O)Nc1ccc2c(c1)C(=O)N(C)[C@@H]1CC[C@@H](CC(=O)NCc3ccc(Cl)cc3)O[C@H]1CO2,0.467% [at 23.5 µM] (inactive)
